High-throughput results deposited in PubChem BioAssay by several laboratories.
CTSL1 counter-1: Fasciola hepatica cathepsin L1 inhibitors, primary screen, counter-screen for PFM18AAP inhibitor project, biochemical, QFRET, fluorogenic peptide substrate; hit rate 0.49% among 300,000; recombinant F. hepatica cathepsin L1, Z-Leu-Arg-MCA fluorescence; AID 1906, 2009; inhibition, % at 5.96 µM;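 active = inhibition above the mean of all tested compounds plus 3 SD, set per screening campaign, cut at about 17% in these data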
PfM18AAP inh-1: PfM18AAP inhibitors, malaria aminopeptidase, primary screen, biochemical, QFRET, recombinant enzyme; M18 aspartyl aminopeptidase (Plasmodium falciparum 3D7); H-Glu-NHMec fluorogenic cleavage; inhibition, % at 7.35 µM; hit rate 1.2% among 290,000; AID 1822, 2009;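 active = inhibition above the campaign mean inhibition over all tested compounds plus 3 SD, cut at about 28% in these data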
Rin1-Abl PPI inh: inhibitors of Rin1-Abl protein binding, primary screen, biochemical, TR-FRET | AID 588664, 2011 | hit rate 0.4% among 360,000 | inhibition, % at 7.35 µM; in the data active = inhibition above about 5%, passing the limit was not always enough
Calb FLC: C. albicans growth inhibition with fluconazole, primary screen, CaCi-2 strain, Alamar Blue fluorescence; hit rate 0.57% among 300,000; growth inhibition, % (concentration not given with the values); C. albicans CaCi-2 (fluconazole-resistant clinical isolate) + fluconazole, 48 h;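 active = growth inhibition above about 58% in most replicates, limit read from the data, passing the limit was not always enough; inconclusive = exactly half the replicates above a set limit; inactive = most replicates below a set limit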;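 note: all wells also contain fluconazole at 8 µg/ml as a sub-toxic cotreatment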
PfM18AAP inh-2: PfM18AAP inhibitors, malaria aminopeptidase, confirmation, biochemical, QFRET, recombinant enzyme, triplicate; shares compounds with PfM18AAP inh-1; H-Glu-NHMec fluorogenic cleavage; inhibition, % at 7.35 µM; hit rate 28% among 2,400; AID 2170, 2009;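 active = mean inhibition over replicate wells above the hit cutoff set for the earlier primary screen, cut at about 29% in these data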
CTSL1 counter-2: cathepsin L1 inhibitors, retest, confirmation, counter-screen for PFM18AAP inhibitor project, biochemical, QFRET, triplicate. 2,400 tested, under 10 active. purified cathepsin L1, Z-Leu-Arg-MCA fluorescence. inhibition, % at 5.96 µM. shares compounds with PfM18AAP inh-1;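 active = average inhibition across replicates above the hit cutoff set in the earlier primary screen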
Large screens that a line does not name were inactive (follow-up assays come after a bar, where shown). An excerpt weighted towards active compounds, which were near 2.1% of everything screened.

CCOC(=O)c1nc(NNC(=O)c2ccc([N+](=O)[O-])cc2)sc1C	Calb FLC 116.5
O=C(Nc1cccc(Cl)c1N1CCOCC1)c1cccnc1Cl	none
COc1cccc2sc(=NC(=O)CS(=O)(=O)c3ccc(F)cc3)n(C)c12	none (no result: PfM18AAP inh-1)
Fc1ccc(N=c2ssnc2Cl)c(F)c1	PfM18AAP inh-1 32 | PfM18AAP inh-2 inactive | CTSL1 counter-2 inactive
CCC(C)(C(=O)NC1CCCCC1)N(Cc1cccs1)C(=O)c1ccc(=O)[nH]c1 (centres undefined)	none
Cc1ccc(S(=O)(=O)N2CCCCC2)cc1C(=O)OCC(=O)NC(=O)NC12CC3CC(CC(C3)C1)C2	none
CCOC(=O)c1c(C)n(C)c2cc([N+](=O)[O-])c(O)c([N+](=O)[O-])c12	none
S=C(Nc1ccccn1)c1ccccn1	PfM18AAP inh-1 36 | PfM18AAP inh-2 inactive | CTSL1 counter-2 inactive
Cc1ccc(NC(=O)Nn2cnnc2)c(C)c1	PfM18AAP inh-1 57.0 | PfM18AAP inh-2 36.5 | CTSL1 counter-2 inactive
COc1ccc(S(=O)(=O)Nc2cc(Sc3ncn[nH]3)c(O)cc2C)cc1	none (no result: CTSL1 counter-1, PfM18AAP inh-1, Calb FLC)
Cc1ccc(CNC(=O)c2ccc3c(c2)S(=O)(=O)c2ccccc2C3=O)o1	none (no result: PfM18AAP inh-1)
FC(F)(F)c1ccccc1NC(=S)Nn1cnnc1	PfM18AAP inh-1 75.3 (no result: CTSL1 counter-1) | PfM18AAP inh-2 56.5 | CTSL1 counter-2 inactive
COc1ccc(N=c2ssnc2Cl)cc1	none
CC(C)(C)n1nnnc1C(c1ccncc1)N1CCN(c2ccc(O)cc2)CC1 (centres undefined)	PfM18AAP inh-1 30.2
Clc1ccccc1C=NNc1ccccn1	none (no result: CTSL1 counter-1, PfM18AAP inh-1, Calb FLC)
Cc1cnc(SCCc2ccncc2)nc1C	PfM18AAP inh-1 62.5 (no result: Rin1-Abl PPI inh) | PfM18AAP inh-2 inactive | CTSL1 counter-2 inactive
Oc1ccc(N=Nc2ccccc2C(F)(F)F)c2cccnc12	Calb FLC 98.4
Cc1ccc(-c2cn3c(=S)[nH]nc3s2)cc1	PfM18AAP inh-1 64 | PfM18AAP inh-2 46 | CTSL1 counter-2 inactive
COc1ccccc1C(CCN(Cc1cccs1)C(C)=O)c1ccco1 (centres undefined)	none
CCCN(CCC)CCNC(=O)C(NS(=O)(=O)c1ccc2c(c1)CCC(=O)N2)c1ccccc1 (centres undefined)	CTSL1 counter-1 30.7
C(=NN=Cc1c[nH]c2ccccc12)c1c[nH]c2ccccc12	none (no result: CTSL1 counter-1, PfM18AAP inh-1, Calb FLC)
O=C(COc1ccc(Br)cc1)NNC(=O)c1cc(S(=O)(=O)N2CCOCC2)ccc1Cl	none (no result: CTSL1 counter-1, PfM18AAP inh-1, Calb FLC)
O=C(Cc1ccc(Cl)cc1)NNC(=S)NC(=O)c1cccnc1	PfM18AAP inh-1 50 | PfM18AAP inh-2 inactive | CTSL1 counter-2 inactive
CCN(CC)S(=O)(=O)c1cc([N+](=O)[O-])ccc1NNC(=O)Nc1ccc(F)cc1	PfM18AAP inh-1 37 | PfM18AAP inh-2 29 | CTSL1 counter-2 inactive
COC(=O)C1CCN(CC(=O)Nc2ccc(OC)c(Cl)c2)CC1	none
CCOC(=O)c1c(C)n(C)c2cc(Br)c(O)c(O)c12	PfM18AAP inh-1 51 | PfM18AAP inh-2 53 | CTSL1 counter-2 inactive
COc1cc(C(=O)Nc2ccc(C#N)cc2)c([N+](=O)[O-])cc1OC	none
CCN(CC)S(=O)(=O)c1cc([N+](=O)[O-])ccc1NNC(=O)Nc1ccccc1OC	PfM18AAP inh-1 56 | PfM18AAP inh-2 inactive | CTSL1 counter-2 inactive
CC(=O)O[C@@H]1C[C@@]2(C)[C@@H](CC[C@H]2[C@@H](C)/C=C\CC(C)C)C2=C[C@@H](O)[C@@]3(O)C[C@@H](O)[C@H](O)C[C@]3(CO)[C@]21O	none (no result: CTSL1 counter-1, PfM18AAP inh-1, Calb FLC)
Nn1cnnc1N/N=C/c1ccccc1C(F)(F)F	PfM18AAP inh-1 48 | PfM18AAP inh-2 inactive | CTSL1 counter-2 inactive
Cc1sc(NC(=O)C2CCCO2)c(C(N)=O)c1C (centres undefined)	PfM18AAP inh-1 37 | PfM18AAP inh-2 inactive | CTSL1 counter-2 inactive
O=C(CSc1nc2ccccc2s1)Nc1ccc(Cl)c(C(=O)O)c1	none
CC1(C)CC(N2CCCC2)=CC(=[N+]2CCCCC2)C1	none
CCN(CC)c1ccc(C2C3CCCCC3(O)CCN2CC(=O)N2CCCCC2)cc1 (centres undefined)	PfM18AAP inh-1 48.8 | PfM18AAP inh-2 inactive | CTSL1 counter-2 inactive
Cc1ccc(NC(=O)CN2C(=O)COc3ccc(C)cc32)nc1	none
O=C(O)c1ccc(-n2c(O)c(C=C3N=c4ccccc4=N3)sc2=S)cc1	PfM18AAP inh-1 51 | PfM18AAP inh-2 inactive | CTSL1 counter-2 inactive
CC(NCC(=O)Nc1ccccc1C(=O)NC1CC1)c1ccc(F)cc1F (centres undefined)	none (no result: CTSL1 counter-1, PfM18AAP inh-1, Calb FLC)
CCOC(=O)c1sc(N)c(C(=O)Nc2ccccc2)c1C	PfM18AAP inh-1 40 | PfM18AAP inh-2 inactive | CTSL1 counter-2 inactive
Cc1cc2c(N=O)c(NO)ccc2[nH]1	Rin1-Abl PPI inh 11.6
Cc1ccc2c(c1)N(CC(=O)NCc1cccnc1)C(=O)CO2	PfM18AAP inh-1 81.2 | PfM18AAP inh-2 inactive | CTSL1 counter-2 inactive
CC(=O)N(/N=C1\Sc2ccccc2C1=O)c1cccc(C)c1	CTSL1 counter-1 87.9
CCc1nnc(N/N=C/c2ccccc2Cl)n1N	PfM18AAP inh-1 39 | PfM18AAP inh-2 inactive | CTSL1 counter-2 inactive
O=C1C(Nc2ccccc2)=C(N2CCCCC2)C(=O)c2ccccc21	CTSL1 counter-1 49.5
CCOC(=O)c1sc(NNC(=O)c2ccc(F)cc2)nc1C	PfM18AAP inh-1 28.2, Calb FLC inconclusive
COc1ccc(NC(=O)CN(C)C(=O)c2ccc(NS(=O)(=O)c3cccc([N+](=O)[O-])c3)cc2)cc1	none (no result: PfM18AAP inh-1)
Cc1cccc(C(=O)NC(=S)NNC(=O)Cc2ccccc2)c1	PfM18AAP inh-1 38, Calb FLC 95 | PfM18AAP inh-2 inactive | CTSL1 counter-2 inactive
CN(C)C(=O)CN1C(=O)NC2(CCc3ccccc32)C1=O (centres undefined)	none
COc1cc(/C=N/N=C(\N)c2nonc2N)ccc1O	none
O=C1C(NS(=O)(=O)c2ccc(Br)cc2)=C(N2CCCCC2)C(=O)c2ccccc21	none
Cc1cc(NC(=O)COc2ccccc2C(N)=O)no1	none (no result: CTSL1 counter-1, PfM18AAP inh-1, Calb FLC)
CCn1c(O)c(C=Nc2ccccc2)sc1=S	none (no result: Rin1-Abl PPI inh)
Cc1ccc(C(c2c(C)[nH][nH]c2=O)c2c(C)[nH][nH]c2=O)cc1[N+](=O)[O-]	PfM18AAP inh-1 33.8 | PfM18AAP inh-2 inactive | CTSL1 counter-2 inactive
N#Cc1c(-c2ccccc2)[nH]c(=S)[nH]c1=O	PfM18AAP inh-1 33.5 | PfM18AAP inh-2 inactive | CTSL1 counter-2 inactive
COCc1nnc(NC(=O)c2ccc(S(=O)(=O)N3CCCc4ccccc43)cc2)o1	Calb FLC 91.6
C1CN(c2nc(N3CCOCC3)nc(N3CCOCC3)n2)CCO1	none (no result: Rin1-Abl PPI inh)
O=C(COc1ccc(F)cc1)c1c(O)cc(O)cc1O	PfM18AAP inh-1 32.6 | PfM18AAP inh-2 inactive | CTSL1 counter-2 inactive
C=CCN(CC=C)Cc1c(C)[nH]c2c(C)c(C)ccc2c1=O	none
O=C(CSc1cccc2cccnc12)N/N=C/c1cccc(O)c1	none
C=CCNC(=S)NNc1nc(Nc2ccccc2)nc(N2CCCCC2)n1	none
Cc1ccc(NC(=S)NN2CCN(C)CC2)c(C)c1	none
Cn1cc(CN2CCC(CO)(CCCc3ccccc3)CC2)c(-c2ccccc2)n1	none
CCOC(=O)c1cnc2c(C)cccc2c1NCc1ccco1	none
COc1ccc(C(=O)COc2ccc(F)cc2)c(O)c1	none
Cc1oc(-c2cccs2)nc1CN1CCN(Cc2ccc(F)c(F)c2)C(CCO)C1 (centres undefined)	Calb FLC 84.5
O=C(NNC(=S)NC(=O)c1cccnc1)c1ccc(Cl)cc1	PfM18AAP inh-1 39 | PfM18AAP inh-2 inactive | CTSL1 counter-2 inactive
Oc1oc(-c2cccc3ccccc23)nc1/C=N/c1nccs1	CTSL1 counter-1 22.4
